Reference: PubChem BioAssay (EPA / NIEHS)
Where “and” joins values, the source holds several entries; their conditions need not be identical. Equal entries are not always repeated. Results filed as inconclusive are left out. Where a structure was tested more than once in an assay, its records may differ in their call. Calls of active or inactive are those of the source. Rule for the calls, unless noted: active = hit-call score of the fitted dose curve at least 0.9, where 1 is the maximum; inactive = score below 0.9.

Legend:
[1] = ATG_TAL_CIS: Attagene CIS-FACTORIAL HepG2 Assay for human TAL Basal Promoter (AID 2282966); conditions: HepG2 Attagene cis-factorial TAL promoter reporter; actives raise or lower the signal;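 note: background control endpoint measuring basal TAL promoter reporter mRNA not a specific factor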
Summary of the method: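 In this cell-based multiplex, HepG2 liver cells bearing cis-promoter reporter constructs are dosed for 24 hours. Total RNA is reverse-transcribed and amplified, labelled fragments are sized by capillary electrophoresis, and signal changes are fitted bidirectionally versus DMSO.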

[2] = ATG_TGFb_CIS: Attagene CIS-FACTORIAL HepG2 Assay for human Transforming Growth Factor (TGF) (AID 2282967); conditions: HepG2 Attagene CIS TGFb reporter, mRNA transcription; actives raise or lower the signal
Summary of the method: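 Endogenous TGFB1-linked transcription factor activity read as reporter mRNA via RT-PCR and capillary electrophoresis, 24 h after dosing transiently transfected HepG2 cells. Gain or loss of signal fitted relative to DMSO.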

[3] = ATG_VDRE_CIS: Attagene CIS-FACTORIAL HepG2 Assay for human Vitamin D Receptor Element (VDRE) (AID 2282968); conditions: HepG2 VDRE cis-reporter transcription, actives raise or lower the signal
Summary of the method: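 In transiently transfected HepG2 liver cells, gain or loss of reporter mRNA after 24 h exposure is scored relative to DMSO, using fluorescence detection by capillary electrophoresis of RT-PCR products.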

[4] = biological target: X-box-binding protein 1 (Homo sapiens) (UniProt P17861); assay: ATG_Xbp1_CIS: Attagene CIS-FACTORIAL HepG2 Assay for human X-box Binding Protein 1 (XBP1) (AID 2282972); conditions: HepG2 XBP1 cis-element reporter, Attagene multiplex; actives raise or lower the signal
Summary of the method: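 HepG2, transient MRTU transfection (cis-promoter driven), 24 h compound exposure. Total RNA → oligo(dT) RT → PCR → 6-FAM labeling → HpaI cut → CE. Bidirectional fit vs DMSO.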

[5] = ATG_M_19_TRANS: Attagene TRANS-FACTORIAL HepG2 Assay for M19 Transcription Factor (Internal Marker) (AID 2282974; active = hit-call score of the fitted dose curve at least 0.9, where 1 is the maximum); conditions: HepG2 Attagene TRANS-FACTORIAL M19 internal marker reporter
Summary of the method: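 Cells: human HepG2, transiently transfected with multiplexed reporter transcription units. Exposure: 24 h. Detection: RT-PCR of reporter mRNA with capillary electrophoresis. Analysis: gain-of-signal vs DMSO.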

[6] = biological target: Bile acid receptor (Homo sapiens) (UniProt Q96RI1); assay: ATG_FXR_TRANS: Attagene TRANS-FACTORIAL HepG2 Assay for Farnesoid X Receptor (FXR) (AID 2282979; active = hit-call score of the fitted dose curve at least 0.9, where 1 is the maximum;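 note: hits raise reporter mRNA above DMSO so AC50 marks FXR activation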); conditions: HepG2 Attagene TRANS FXR-GAL4 reporter transcription
Summary of the method: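 Read-out: fluorescent reporter transcripts quantified by capillary electrophoresis after RT-PCR of total RNA. Source cells were HepG2 transiently carrying chimeric NR-GAL4 plus GAL4-UAS reporter units, dosed 24 h. Activity fitted upward relative to DMSO baseline.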

[7] = biological target: Oxysterols receptor LXR-beta (Homo sapiens) (UniProt P55055); assay: ATG_LXRb_TRANS: Attagene TRANS-FACTORIAL HepG2 Assay for human Liver X Receptor beta (LXRb) (AID 2282981; active = hit-call score of the fitted dose curve at least 0.9, where 1 is the maximum); conditions: HepG2 Attagene TRANS GAL4-LXRb reporter, mRNA
Summary of the method: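 Cells: HepG2, transiently transfected with GAL4-UAS reporter units plus LXRb-Gal4 fusion. Treatment: 24 h. Detection: reporter mRNA by RT-PCR, 6-FAM labelling, HpaI digestion, capillary electrophoresis.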

[8] = biological target: Hepatocyte nuclear factor 4-alpha (Homo sapiens) (UniProt P41235); assay: ATG_HNF4a_TRANS: Attagene TRANS-FACTORIAL HepG2 Assay for human Hepatocyte Nuclear Factor 4 alpha (HNF4a) (AID 2282982; active = hit-call score of the fitted dose curve at least 0.9, where 1 is the maximum); conditions: HepG2 HNF4a transactivation reporter, mRNA readout
Summary of the method: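 Transfected HepG2 reporter cells are dosed for 24 h; reporter RNA is reverse-transcribed, amplified, fluorescently labelled and HpaI-digested before CE sizing. Positive-direction fit against DMSO.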

[9] = biological target: Transcriptional activator Myb (Homo sapiens) (UniProt P10242); assay: ATG_Myb_CIS: Attagene CIS-FACTORIAL HepG2 Assay for human Myeloblastosis (Myb) Proto-Oncogene Transcription Factor (AID 2282986); conditions: HepG2 Attagene CIS-FACTORIAL Myb reporter transcription; actives raise or lower the signal
Summary of the method: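 Steps: transfect HepG2 with cis-regulated reporter units; dose with chemical for 24 h; isolate RNA, reverse-transcribe, PCR-amplify and FAM-label reporter sequences; digest with HpaI; resolve by capillary electrophoresis. Activity fitted in both directions relative to DMSO.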

[10] = biological target: Nuclear respiratory factor 1 (Homo sapiens) (UniProt Q16656); assay: ATG_NRF1_CIS: Attagene CIS-FACTORIAL HepG2 Assay for human Nuclear Respiratory Factor 1 (NRF1) Orphan Gene (AID 2282987); conditions: HepG2 NRF1 cis-element reporter, Attagene multiplex; actives raise or lower the signal
Summary of the method: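 Fluorescence intensity of labelled reporter cDNA fragments, resolved by capillary electrophoresis, served as readout for NRF1 cis-element activity. Transiently transfected HepG2 cells were dosed for 24 hours; activity in either direction was fitted against DMSO negative control.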

[11] = ATG_GAL4_TRANS: Attagene TRANS-FACTORIAL HepG2 Assay for GAL4 (Internal Marker) (AID 2282976; active = hit-call score of the fitted dose curve at least 0.9, where 1 is the maximum); conditions: HepG2 Attagene TRANS GAL4 internal marker reporter
Summary of the method: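 RT-PCR/capillary electrophoresis readout of reporter mRNA. HepG2, transient MRTU transfection (GAL4-UAS reporters), 24 h compound exposure. Background-control endpoint, positive direction vs DMSO baseline.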

[12] = biological target: Glucocorticoid receptor (Homo sapiens) (UniProt P04150); assay: ATG_GR_TRANS: Attagene TRANS-FACTORIAL HepG2 Assay for human Glucocorticoid Receptor (GR) (AID 2282978; active = hit-call score of the fitted dose curve at least 0.9, where 1 is the maximum;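 note: activators score as hits since higher reporter transcript over DMSO is fitted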); conditions: HepG2 Attagene TRANS GR reporter, mRNA transcription
Summary of the method: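 In this trans-factorial format, exogenous NR-GAL4 chimeric proteins in transfected HepG2 cells regulate GAL4-UAS reporter transcription. After 24 h treatment, reporter mRNA induction relative to DMSO is read by RT-PCR and capillary electrophoresis.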

[13] = biological target: Oxysterols receptor LXR-alpha (Homo sapiens) (UniProt Q13133); assay: ATG_LXRa_TRANS: Attagene TRANS-FACTORIAL HepG2 Assay for human Liver X Receptor alpha (LXRa) (AID 2282980; active = hit-call score of the fitted dose curve at least 0.9, where 1 is the maximum); conditions: HepG2 Attagene TRANS reporter, LXRa transactivation
Summary of the method: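 Read-out: reporter transcript levels by RT-PCR plus capillary electrophoresis, fluorescence intensity. Transiently transfected HepG2, exogenous NR-GAL4 chimera, GAL4-UAS reporters; 24 h compound exposure. Activity = increase over DMSO negative control.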

[14] = ATG_M_06_TRANS: Attagene TRANS-FACTORIAL HepG2 Assay for M06 Transcription Factor (Internal Marker) (AID 2282983; active = hit-call score of the fitted dose curve at least 0.9, where 1 is the maximum); conditions: HepG2 Attagene TRANS M06 internal marker reporter
Summary of the method: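 After a 24 h chemical treatment of transfected HepG2, RNA underwent DNase I treatment, reverse transcription and reporter-specific PCR; labelled, HpaI-digested products were sized by capillary electrophoresis. Signal increase relative to DMSO defined activity.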

[15] = biological target: Nuclear receptor subfamily 4 group A member 2 (Homo sapiens) (UniProt P43354); assay: ATG_NURR1_TRANS: Attagene TRANS-FACTORIAL HepG2 Assay for human Nuclear Receptor Related Protein 1 (NURR1) (AID 2282985; active = hit-call score of the fitted dose curve at least 0.9, where 1 is the maximum); conditions: HepG2 Attagene TRANS reporter, mRNA readout
Summary of the method: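 Cells: HepG2, transiently transfected. Exposure: 24 h. Detection: fluorescence of labelled RT-PCR products separated by capillary electrophoresis; upward fit versus DMSO.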

[16] = biological target: Estrogen receptor (Homo sapiens) (UniProt P03372); assay: ATG_ERa_TRANS: Attagene TRANS-FACTORIAL HepG2 Assay for human Estrogen Receptor alpha (ERa) (AID 2282970; active = hit-call score of the fitted dose curve at least 0.9, where 1 is the maximum); conditions: HepG2 Attagene TRANS ERa GAL4 reporter, mRNA
Summary of the method: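 After 24 h of compound treatment, RNA from HepG2 cells bearing transfected GAL4-UAS reporter constructs is converted to cDNA, amplified and fluorescently labelled. Capillary electrophoresis resolves the ERa-linked reporter; DMSO serves as negative control.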

[17] = biological target: Steroid hormone receptor ERR1 (Homo sapiens) (UniProt P11474); assay: ATG_ERRa_TRANS: Attagene TRANS-FACTORIAL HepG2 Assay for human Estrogen-Related Receptor alpha (ERRa) (AID 2282971; active = hit-call score of the fitted dose curve at least 0.9, where 1 is the maximum); conditions: HepG2 Attagene TRANS reporter, ERRa transactivation
Summary of the method: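 Transfected HepG2, 24 h dosing, ERRa-Gal4 chimera driving GAL4-UAS reporter. Readout: reporter mRNA via RT-PCR plus capillary electrophoresis (fluorescence). Positive direction vs DMSO control.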

[18] = biological target: Estrogen-related receptor gamma (Homo sapiens) (UniProt P62508); assay: ATG_ERRg_TRANS: Attagene TRANS-FACTORIAL HepG2 Assay for human Estrogen-Related Receptor gamma (ERRg) (AID 2282977; active = hit-call score of the fitted dose curve at least 0.9, where 1 is the maximum;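 note: hits increase reporter signal over DMSO so potencies reflect activators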); conditions: HepG2 Attagene TRANS reporter, ERRg transactivation
Summary of the method: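 Transient HepG2 transfectants, 24 h compound exposure, GAL4-UAS reporter mRNA by RT-PCR/6-FAM labelling/capillary electrophoresis; positive direction vs DMSO.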

Measured: AC50

Bile acid receptor (Homo sapiens), sequence (Q96RI1 whole entry, looked up, the tested form may be a part): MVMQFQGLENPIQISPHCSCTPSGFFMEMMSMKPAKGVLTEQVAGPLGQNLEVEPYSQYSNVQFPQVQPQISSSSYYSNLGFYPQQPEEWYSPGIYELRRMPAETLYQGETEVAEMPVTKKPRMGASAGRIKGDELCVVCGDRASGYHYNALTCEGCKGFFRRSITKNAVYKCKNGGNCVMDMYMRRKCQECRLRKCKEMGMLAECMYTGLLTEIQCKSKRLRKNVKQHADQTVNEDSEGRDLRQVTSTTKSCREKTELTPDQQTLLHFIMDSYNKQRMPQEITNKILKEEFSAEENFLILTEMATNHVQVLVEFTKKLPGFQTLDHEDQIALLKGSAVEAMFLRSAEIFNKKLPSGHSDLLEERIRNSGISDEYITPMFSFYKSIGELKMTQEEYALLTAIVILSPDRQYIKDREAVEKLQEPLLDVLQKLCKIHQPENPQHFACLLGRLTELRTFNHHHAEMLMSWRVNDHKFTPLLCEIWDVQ
X-box-binding protein 1 (Homo sapiens), sequence (P17861 whole entry, looked up): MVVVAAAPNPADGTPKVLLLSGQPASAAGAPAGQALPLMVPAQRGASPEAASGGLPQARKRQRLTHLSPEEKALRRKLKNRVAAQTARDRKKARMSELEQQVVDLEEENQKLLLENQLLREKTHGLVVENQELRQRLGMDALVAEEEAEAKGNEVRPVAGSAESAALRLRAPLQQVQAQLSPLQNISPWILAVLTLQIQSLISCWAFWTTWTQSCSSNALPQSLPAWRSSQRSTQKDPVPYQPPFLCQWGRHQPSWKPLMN
Oxysterols receptor LXR-alpha (Homo sapiens), sequence (Q13133 whole entry, looked up, the tested form may be a part): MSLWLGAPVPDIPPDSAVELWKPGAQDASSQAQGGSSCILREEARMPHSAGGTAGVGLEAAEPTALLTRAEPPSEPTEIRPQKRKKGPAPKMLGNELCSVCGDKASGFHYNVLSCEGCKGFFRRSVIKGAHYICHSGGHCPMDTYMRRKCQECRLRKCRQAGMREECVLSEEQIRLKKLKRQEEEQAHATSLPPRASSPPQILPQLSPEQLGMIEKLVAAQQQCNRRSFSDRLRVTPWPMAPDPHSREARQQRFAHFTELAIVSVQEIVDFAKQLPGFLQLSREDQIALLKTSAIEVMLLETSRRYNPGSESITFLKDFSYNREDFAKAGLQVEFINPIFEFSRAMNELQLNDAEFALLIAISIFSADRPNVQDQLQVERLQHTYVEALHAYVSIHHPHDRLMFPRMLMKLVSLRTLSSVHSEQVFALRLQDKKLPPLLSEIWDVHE
Nuclear receptor subfamily 4 group A member 2 (Homo sapiens), sequence (P43354 whole entry, looked up): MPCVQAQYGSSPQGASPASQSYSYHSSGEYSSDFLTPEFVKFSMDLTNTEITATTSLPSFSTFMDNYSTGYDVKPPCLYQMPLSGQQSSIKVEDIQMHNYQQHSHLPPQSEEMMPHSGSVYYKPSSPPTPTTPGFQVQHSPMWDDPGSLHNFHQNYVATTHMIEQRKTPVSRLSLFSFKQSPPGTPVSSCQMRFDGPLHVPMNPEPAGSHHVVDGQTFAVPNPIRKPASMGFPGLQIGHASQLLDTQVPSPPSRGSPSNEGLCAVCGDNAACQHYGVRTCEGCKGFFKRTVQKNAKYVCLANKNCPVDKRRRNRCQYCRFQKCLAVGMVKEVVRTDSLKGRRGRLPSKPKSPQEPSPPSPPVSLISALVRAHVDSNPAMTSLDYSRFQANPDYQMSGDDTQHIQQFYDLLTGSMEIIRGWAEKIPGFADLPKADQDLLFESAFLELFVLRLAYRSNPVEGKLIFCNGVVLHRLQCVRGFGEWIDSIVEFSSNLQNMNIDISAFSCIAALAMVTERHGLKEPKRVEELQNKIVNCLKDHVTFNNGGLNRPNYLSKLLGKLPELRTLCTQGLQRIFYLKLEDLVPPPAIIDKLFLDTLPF
Oxysterols receptor LXR-beta (Homo sapiens), sequence (P55055 whole entry, looked up, the tested form may be a part): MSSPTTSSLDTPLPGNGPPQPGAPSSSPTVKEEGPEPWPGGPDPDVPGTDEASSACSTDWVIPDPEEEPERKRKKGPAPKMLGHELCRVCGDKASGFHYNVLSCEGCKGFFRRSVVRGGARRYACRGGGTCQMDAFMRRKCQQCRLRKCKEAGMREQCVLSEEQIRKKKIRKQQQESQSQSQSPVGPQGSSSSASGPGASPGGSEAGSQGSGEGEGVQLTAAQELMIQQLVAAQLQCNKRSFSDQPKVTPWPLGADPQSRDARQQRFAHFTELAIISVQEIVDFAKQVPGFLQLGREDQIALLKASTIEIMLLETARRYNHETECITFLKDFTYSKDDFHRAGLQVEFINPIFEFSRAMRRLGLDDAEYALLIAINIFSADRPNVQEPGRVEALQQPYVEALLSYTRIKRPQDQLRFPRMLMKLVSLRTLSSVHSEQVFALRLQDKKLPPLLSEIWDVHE
Transcriptional activator Myb (Homo sapiens), sequence (P10242 whole entry, looked up): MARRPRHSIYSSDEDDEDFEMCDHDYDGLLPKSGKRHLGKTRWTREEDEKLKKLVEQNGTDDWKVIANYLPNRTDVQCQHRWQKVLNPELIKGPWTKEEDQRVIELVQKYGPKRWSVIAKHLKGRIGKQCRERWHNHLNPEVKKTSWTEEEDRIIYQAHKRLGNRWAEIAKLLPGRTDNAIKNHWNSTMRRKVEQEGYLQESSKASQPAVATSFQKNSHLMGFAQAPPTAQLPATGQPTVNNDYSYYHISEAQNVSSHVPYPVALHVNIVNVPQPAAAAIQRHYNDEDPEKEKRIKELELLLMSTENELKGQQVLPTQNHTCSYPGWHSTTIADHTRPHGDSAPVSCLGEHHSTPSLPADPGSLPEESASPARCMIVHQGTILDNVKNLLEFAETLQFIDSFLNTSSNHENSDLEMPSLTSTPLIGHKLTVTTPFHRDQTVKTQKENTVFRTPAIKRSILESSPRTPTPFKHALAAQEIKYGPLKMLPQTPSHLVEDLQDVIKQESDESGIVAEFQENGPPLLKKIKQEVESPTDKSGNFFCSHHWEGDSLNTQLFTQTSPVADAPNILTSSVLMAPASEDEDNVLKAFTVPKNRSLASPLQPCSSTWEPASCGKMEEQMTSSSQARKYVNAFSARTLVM
Steroid hormone receptor ERR1 (Homo sapiens), sequence (P11474 whole entry, looked up, the tested form may be a part): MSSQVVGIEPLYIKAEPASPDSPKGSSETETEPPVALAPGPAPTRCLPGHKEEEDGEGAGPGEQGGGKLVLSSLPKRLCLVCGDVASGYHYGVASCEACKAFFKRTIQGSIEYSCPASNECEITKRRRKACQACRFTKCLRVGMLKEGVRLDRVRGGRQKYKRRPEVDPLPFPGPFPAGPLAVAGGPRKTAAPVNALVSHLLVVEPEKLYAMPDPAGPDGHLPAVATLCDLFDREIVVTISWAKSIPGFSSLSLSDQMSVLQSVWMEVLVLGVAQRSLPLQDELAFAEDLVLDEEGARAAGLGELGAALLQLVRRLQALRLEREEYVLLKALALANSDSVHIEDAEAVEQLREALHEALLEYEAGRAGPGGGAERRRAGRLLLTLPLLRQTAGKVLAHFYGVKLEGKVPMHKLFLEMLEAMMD
Hepatocyte nuclear factor 4-alpha (Homo sapiens), sequence (P41235 whole entry, looked up): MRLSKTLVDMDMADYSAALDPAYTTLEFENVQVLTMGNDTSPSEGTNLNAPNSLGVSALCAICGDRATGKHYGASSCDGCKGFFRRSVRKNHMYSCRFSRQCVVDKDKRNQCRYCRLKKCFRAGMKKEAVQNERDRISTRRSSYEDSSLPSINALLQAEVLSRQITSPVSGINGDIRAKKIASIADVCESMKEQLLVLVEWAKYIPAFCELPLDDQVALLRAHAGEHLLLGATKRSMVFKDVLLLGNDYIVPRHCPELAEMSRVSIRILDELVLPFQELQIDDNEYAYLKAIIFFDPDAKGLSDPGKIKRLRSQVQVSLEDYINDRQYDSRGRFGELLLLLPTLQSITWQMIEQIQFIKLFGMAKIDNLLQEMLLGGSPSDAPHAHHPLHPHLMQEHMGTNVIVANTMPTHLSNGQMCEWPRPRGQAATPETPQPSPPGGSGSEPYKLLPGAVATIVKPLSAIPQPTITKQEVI
Nuclear respiratory factor 1 (Homo sapiens), sequence (Q16656 whole entry, looked up, the tested form may be a part): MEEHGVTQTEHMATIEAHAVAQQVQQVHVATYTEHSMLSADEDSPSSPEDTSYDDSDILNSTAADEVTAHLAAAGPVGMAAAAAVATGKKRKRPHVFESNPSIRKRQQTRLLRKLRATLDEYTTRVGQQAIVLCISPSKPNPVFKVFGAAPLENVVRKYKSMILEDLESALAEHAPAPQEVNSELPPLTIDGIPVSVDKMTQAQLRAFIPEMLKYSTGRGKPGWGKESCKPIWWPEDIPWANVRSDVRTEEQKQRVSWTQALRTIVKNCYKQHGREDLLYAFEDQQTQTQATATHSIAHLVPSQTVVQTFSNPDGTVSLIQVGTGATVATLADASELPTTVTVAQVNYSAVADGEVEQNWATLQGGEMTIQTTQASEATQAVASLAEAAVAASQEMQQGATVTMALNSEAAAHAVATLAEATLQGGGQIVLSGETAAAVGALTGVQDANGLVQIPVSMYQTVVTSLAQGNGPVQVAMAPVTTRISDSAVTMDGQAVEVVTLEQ
Estrogen receptor (Homo sapiens), sequence (P03372 whole entry, looked up, the tested form may be a part): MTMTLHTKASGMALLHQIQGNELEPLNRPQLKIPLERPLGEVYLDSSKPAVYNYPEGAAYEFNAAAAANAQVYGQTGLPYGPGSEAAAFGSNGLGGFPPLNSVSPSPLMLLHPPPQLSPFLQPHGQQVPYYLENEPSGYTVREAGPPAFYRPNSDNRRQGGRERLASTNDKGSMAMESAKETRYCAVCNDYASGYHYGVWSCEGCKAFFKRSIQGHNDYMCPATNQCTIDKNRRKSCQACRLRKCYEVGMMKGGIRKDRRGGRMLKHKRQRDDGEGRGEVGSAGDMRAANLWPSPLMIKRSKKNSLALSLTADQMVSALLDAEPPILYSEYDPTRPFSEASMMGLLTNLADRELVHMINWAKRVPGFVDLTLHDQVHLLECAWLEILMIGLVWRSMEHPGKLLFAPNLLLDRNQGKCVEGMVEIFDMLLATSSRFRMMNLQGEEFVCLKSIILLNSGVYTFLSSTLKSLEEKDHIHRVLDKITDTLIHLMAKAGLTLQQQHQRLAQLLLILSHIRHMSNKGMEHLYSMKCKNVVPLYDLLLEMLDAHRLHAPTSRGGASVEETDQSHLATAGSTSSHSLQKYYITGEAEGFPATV

CN(C)C(=O)NC1(c2ccccc2)CCN(CCC[C@]2(c3ccc(Cl)c(Cl)c3)CCCN(C(=O)c3ccccc3)C2)CC1
inactive: [1] | [2] | [5] | [6] | [7] | [8] | [9]
active: [3] 2.75 µM | [4] 4.69 µM | [10] 4.5 µM

CCCCCCCC(=O)OC
inactive: [1] | [2] | [3] | [16] | [4] | [5] | [7] | [14] | [15] | [9] | [10]

CO[C@@H]1COCC[C@@H]1N[C@@H]1CC[C@@](C(=O)N2CCc3ncc(C(F)(F)F)cc3C2)(C(C)C)C1
inactive: [1] | [2] | [3] | [4] | [5] | [11] | [9] | [10]

CCCCCCCCCC[N+](C)(C)[O-]
inactive: [1] | [2] | [3] | [17] | [4] | [5] | [18] | [12] | [13] | [7] | [9] | [10]

CC(C)c1cccc(C(C)C)c1
inactive: [1] | [2] | [3] | [17] | [4] | [5] | [8] | [9] | [10]

Cn1cnc2c1c(=O)[nH]c(=O)n2C
inactive: [1] | [2] | [3] | [4] | [11] | [12] | [6] | [13] | [14] | [15] | [9] | [10]

O=C(Oc1ccccc1)c1cccc(C(=O)Oc2ccccc2)c1
inactive: [1] | [2] | [3] | [4] | [5] | [11] | [12] | [6] | [14] | [15] | [9] | [10]

C=CCc1ccc(OC)c(OC)c1
inactive: [1] | [2] | [3] | [4] | [5] | [12] | [6] | [13] | [8] | [14] | [9] | [10]

CC(C)NCC(O)c1ccc(O)c(O)c1 (centres undefined)
inactive: [1] | [2] | [3] | [17] | [4] | [11] | [13] | [14] | [15] | [9] | [10]

O=C1OC(c2ccc(O)cc2)(c2ccc(O)cc2)c2ccccc21
active: [1] 46.8 µM | [3] 6.27 µM | [4] 30 µM
inactive: [2] | [5] | [9] | [10]
